Drawing on PubChem BioAssay (NCI), this text covers growth for seven compounds.

Common to all, as to assay: NCI-60 one-dose screen, 48 h (100 = growth as untreated, 0 = no growth, -100 = all killed)
Holding throughout (settings): 10 µM unless noted

The test system of experiment [1] is SR leukemia.
The subject of experiment [2] is RPMI-8226 leukemia.
Experiment [3] concerns OVCAR-8 ovarian.
The subject of experiment [4] is OVCAR-5 ovarian.
Experiment [5] deals with OVCAR-4 ovarian.
The subject of experiment [6] is SK-OV-3 ovarian.
Experiment [7] has as its system IGROV1 ovarian.
For experiment [8], the system named is OVCAR-3 ovarian.
Experiment [9] deals with HS 578T breast.
Experiment [10] concerns NCI/ADR-RES ovarian.
Experiment [11] has as its system T-47D breast.
The test system of experiment [12] is BT-549 breast.
For experiment [13], the system named is MDA-MB-435 melanoma.
Experiment [14] has as its system SW-620 colon.
The test system of experiment [15] is MCF7 breast.
Experiment [16] has as its system HCT-116 colon.
The test system of experiment [17] is HCC-2998 colon.
Experiment [18] has as its system KM12 colon.
Experiment [19] has as its system MDA-MB-468 breast.

SMILES strings stand for the structures. The panel holds about 83,000 compounds, 20% with a hit somewhere; the sample as a whole holds those more often.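 Compound tested at a single concentration for 48 hours in 96-well plates; a percent growth value below 10 was scored as active.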 Unmarked numbers belong to inactive results. Active and inactive are the calls of the source.

`S=c1c2ccccc2nc2n1CCc1c-2[nH]c2ccccc12`: the growth is 67.7% in [1]; 89.5% in experiment [2]; 28.6% in [3]; 86.8% in experiment [4]; 50.3% in [5]; 42.2% in experiment [6]. For the same compound, the growth in experiment [7] was 48.2%; in [8], 67.2%; in [9], 8.23% (active); in experiment [10] it was 49.6%; in experiment [11] it was 37.2%; in experiment [12], 49.9%. Also, the growth in experiment [13] is 88.6%; in [14], 80.9%; in experiment [15], 43%; in experiment [16], 48.7%; in experiment [17], 64.9%; in [18], 80.9%. Besides, the growth in experiment [19] was 47.9%.

Consider `COc1cc2c(c(OC)c1OC)C(=O)CC(c1cccc(NC(=O)c3cc(NC(=O)[C@H](CO)NC(=O)OC(C)(C)C)ccc3Cl)c1)O2` (stereo partly drawn), for which the growth was 19.4% in experiment [1]; 17.9% in experiment [2]; 21.9% in [3]; 86.8% in [4]; 47.9% in experiment [5]; 81.7% in experiment [6]. For the same compound, the growth in experiment [7] was 36.8%; in experiment [8], 27.4%; in experiment [9] it was 28.7%; in experiment [10] it was 76.4%; in experiment [11] it was 13.5%; in experiment [12] it was -3.14% (active). The growth in experiment [13] is 10.1%; in experiment [14], 44%; in [15], 12.2%; in [16] it was 14.4%; in [17], 73%; in experiment [18] it was 14.5%. Besides, the growth in experiment [19] is 19.8%.

Take `COc1ccc(/C=C/c2nc3ccccc3n3c(-c4ccc(Cl)cc4)nnc23)cc1`: the growth in [1] was 60.1%; in experiment [2], 81.4%; in experiment [3] it was 92.7%; in [4], 102%; in experiment [5] it was 81%; in experiment [6], 98.4%. In addition, the growth is 66.8% in experiment [7]; 99% in experiment [8]; 96.2% in experiment [9]; 94.4% in [10]; 80.6% in experiment [11]; 114% in experiment [12]. Also, the growth was 96.1% in experiment [13]; 99.2% in experiment [14]; 73.1% in experiment [15]; 88.3% in [16]; 110% in [17]; 93.1% in [18]. Further, the growth in experiment [19] is 106%.

On to `COc1cc(/C=C2\C(=N)N=C(SCc3nc4ccccc4[nH]3)NC2=O)ccc1O`, for which the growth was 88.5% in [1]; 85% in experiment [2]; 101% in experiment [3]; 109% in experiment [4]; 96.6% in experiment [5]; 103% in experiment [6]. The growth in experiment [7] was 106%; in experiment [8] it was 103%; in experiment [9] it was 93.3%; in experiment [10], 99%; in [11] it was 99.8%; in [12], 107%. Also, the growth in experiment [13] was 99.7%; in experiment [14] it was 95.6%; in [15] it was 93.7%; in [16] it was 99.8%; in experiment [17] it was 105%; in experiment [18], 106%. For the same compound, the growth in experiment [19] is 106%.

As for `C#CCOc1ccc(/C=N/Nc2nc(-c3ccc(F)cc3)cs2)cc1OC`, the growth in experiment [1] was 25.5%; in experiment [2], 35.5%; in experiment [3] it was 63.8%; in experiment [4] it was 84.9%; in experiment [5], 65.6%; in [6], 88%. For the same compound, the growth was 72.6% in experiment [7]; 71.2% in experiment [8]; 81.2% in [9]; 32.2% in experiment [10]; 35.4% in experiment [11]; 24.5% in [12]. Also, the growth in [13] was 56.2%; in [14], 86.7%; in experiment [15], 35.3%; in [16], 44.6%; in experiment [17], 92.9%; in experiment [18], 59.9%. Moreover, in [19], the growth is 51.3%.

On to `O=C(CN1C(=O)/C(=C/c2ccccc2F)SC1=S)N1CCOCC1`, for which the growth was 27.9% in [1]; 52.8% in experiment [2]; 93.4% in [3]; 91.9% in experiment [4]; 73.7% in experiment [5]; 112% in [6]. For the same compound, the growth in experiment [7] was 100%; in experiment [8], 52.8%; in experiment [9], 104%; in experiment [10], 92%; in [11], 61.4%; in experiment [12] it was 111%. The growth is 94.1% in experiment [13]; 32.6% in [14]; 35.3% in experiment [15]; 45.3% in experiment [16]; 116% in experiment [17]; 99.1% in experiment [18]. Further, the growth in experiment [19] is -7.25% (active).

As for `CC1(C)CC[C@]2(C(=O)Nc3ccccc3)CC[C@]3(C)C(=CCC4[C@@]5(C)C[C@@H](O)[C@H](O)[C@@](C)(CO)C5CC[C@]43C)C2C1` (stereo partly drawn), the growth was 15.2% in experiment [1]; 9.08% (active) in experiment [2]; 62.7% in [3]; 86.2% in experiment [4]; 58.9% in experiment [5]; 65.5% in experiment [6]. In addition, the growth was 79% in experiment [7]; 73.4% in experiment [8]; 62.8% in experiment [9]; 61.4% in [10]; 26.9% in experiment [11]; 57% in [12]. In addition, the growth in experiment [13] was 47.9%; in experiment [14] it was 72.2%; in experiment [15], 19.6%; in [16] it was 34.3%; in experiment [17] it was 81.9%; in [18], 55.7%. Besides, the growth in experiment [19] is 22.2%.
